Compound activity as filed in PubChem.
MARV entry inh: inhibitors of Marburg virus binding or cell entry | AID 540276 | actives 1.8% (n = 300,000) | Marburg virus pseudotyped entry inhibition, cell reporter | Potency, µM (highest dose often 37.8 µM), inactives show top-dose activity change, negative = inhibition, actives largely listed as inhibitors; calls by dose curve; tested in HEK293 cells; also: potency is read from the fitted curve at half-maximal effect
LASV entry inh: inhibitors of Lassa virus binding or cell entry. actives 1.2% (n = 300,000). Potency, µM (titrated, usually from 37.9 µM), inactives show at the highest dose activity change, negative = inhibition, actives largely listed as inhibitors. Lassa virus pseudotype entry inhibition, cell reporter; calls by dose curve; tested in HEK293 cells; also: potency is read from the fitted curve at half-maximal effect; nearly all actives have a fitted effect of over 50% in size
FMDV inh: blocks foot and mouth disease virus; actives 1.2% (n = 410,000); AID 1159524; Potency, µM (titrated, usually from 57.9 µM), for inactives: at the top dose activity change, negative = inhibition, hits mostly inhibitors; FMDV antiviral cell-based qHTS; calls by dose curve; tested in HEK293T cells; also: read-out not given here; potency is read from the fitted curve at half-maximal effect; nearly all actives have a fitted effect of over 45% in size
VACV mCherry inh: inhibitors of vaccinia virus infection (mCherry reporter signal); Vaccinia virus mCherry reporter infection, fluorescence; Potency, µM (highest dose often 36.5 µM), without a hit: top-dose activity change, negative = inhibition, usual class: inhibitors; actives 0.63% (n = 310,000); AID 720579; calls by dose curve; tested in A549 cells; also: potency is read from the fitted curve at half-maximal effect; nearly all actives have a fitted effect of over 35% in size
HCMV inh: blocks human cytomegalovirus replication; HFF cells, HCMV-luciferase reporter, 72 h; active compounds read low; activity change, negative = inhibition, % at 57.5 µM; actives 4.5% (n = 410,000); in the data active = activity change below about -60%; inconclusive = no clear call, values can overlap the other calls; inactive = above about -39%
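Two-dose cell screen: HFF monolayers treated with compounds and infected with luciferase-expressing HCMV at 1 PFU/cell, 72 h at 37C, then lysed for luciferase measurement.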
Vaccinia Venus: inhibitors of vaccinia virus (Venus reporter); Vaccinia virus Venus reporter expression, fluorescence; Potency, µM (highest dose often 36.5 µM), inactives show at the top dose activity change, negative = inhibition, actives largely listed as inhibitors; actives 0.46% (n = 330,000); calls by dose curve; tested in A549 cells; also: potency is read from the fitted curve at half-maximal effect; nearly all actives have a fitted effect of over 30% in size
* = called active by the depositor; i = inactive; ? = inconclusive; / = not tested or not shown; + = active, no number; [ ] = another dose, or the depositor's remark. Most compounds without a hit are left out; they make up all but 6.5% or so of the library. % is scaled to controls: 0 for no effect and ±100 for the full control effect.

SMILES	MARV entry inh	LASV entry inh	FMDV inh	VACV mCherry inh	HCMV inh	Vaccinia Venus
C#CCn1c(=NC(=O)CN2C(=O)CCC2=O)sc2cccc(OC)c21	/	/	10%	/	-39	/
COc1ccc(OCc2cc(C(=O)N(C)C(C)c3ccon3)no2)c(Cl)c1 (configuration not stated)	-7%	3%	32%	-3%	-93*	-19%
CC(C)c1ccc(C(=O)C[N+]2(C)CCOCC2)cc1	/	/	/	i	/	-16%
O=C(COc1ccccc1C(=O)Nc1ccccc1)Nc1ccccc1-c1ccccc1	/	/	/	-28%	/	-23%
COc1ccccc1Nc1nnc(SCC(=O)c2cc(C)n(CC3CCCO3)c2C)s1 (configuration not stated)	3%	0%	-19%	/	-76*	-15%
CC(C)(C)c1ccc(C(=O)N2CCN(C(=O)C3CCCCC3)CC2)cc1	10%	?	?	?	-77*	-23%
O=C(NCCCSc1ccccc1)c1cc(Br)ccc1O	/	/	-19%	/	-79*	/
CCOC(=O)c1cc(-c2ccc(C)cc2)n(CCCC(=O)Nc2cc(C)ccc2C)c1	/	5%[46.1 µM]	-8%	?	+	-27%
C=C(C)COc1ccc(-c2n[nH]c(C)c2-c2ccc(OC)c(OC)c2)c(O)c1	?	0.63µM*	?	?	-84*	?
O=C(NC(=O)c1cc([N+](=O)[O-])ccc1Cl)C1=C(N2CCCC2)COC1=O	/	/	20µM*	?	-25	-23%
CCCCn1c(NC(=O)c2ccccc2)c(C#N)c2nc3ccccc3nc21	?	?	/	-2%	-67*	-13%
Cc1ccc(NC2=C(NC(=O)c3ccccc3)C(=O)c3ccccc3C2=O)cc1Cl	?	?	-27%	?	?	?
CCc1nnc(SCc2cccc(Cl)c2)c2cc3sccc3n12	?	/	13%	-9%	23	-10%
O=C1NC2(CCCCC2)C(=O)N1Cc1cccc(C(F)(F)F)c1	1%	-8%	-7%	/	-103*	/
CC(=O)OCCn1c2nc(=O)[nH]c(=O)c-2nc2cc(C)c(C)cc21	/	/	-9%	/	-1	/
COc1ccc(CN2C(=O)c3ccccc3C(/C=N\OCc3ccc(F)cc3)C2=O)cc1 (configuration not stated)	-25%	-3%	?	/	-91*	6%
COc1ccc(Cn2c(SCc3ccc(C)cc3)nc3cc(OC)c(OC)cc3c2=N)cc1Cl	2.8µM*	10µM*	35µM*	-18%	-99*	-17%
COC(=O)c1ccc(S(=O)(=O)N2CCCN(Cc3ccc(F)cc3)CC2)n1C	/	/	?	/	-64*	/
Cc1ccc(NC(=S)N(CCCN2CCCC2)Cc2cccn2Cc2ccc(Cl)cc2)cc1Cl	8.9µM*	1.1µM*	-22%	-16%	-12	-19%
COc1ccc(/C=N/Nc2nc(-c3cccnc3)nc3ccccc23)cc1OC	?	-24%[46.1 µM]	-12%	-13%	-12	4%
CC(=O)OCC12CC(OC(=O)CC(C)C)C(C)=CC1OC1C(O)C(OC(C)=O)C2(C)C12CO2 (configuration not stated)	?	?	/	/	-97*	/
COc1ccccc1CCNC(=O)C(=O)NCC1OCCCN1S(=O)(=O)c1ccc(F)cc1C (configuration not stated)	-20%	?	-25%	-10%	-75*	16%
Cc1c(C(C)C)c(=O)n(-c2ccccc2)n1C	/	/	/	/	-3	/
Cc1ccccc1C(=O)N(Cc1nc(-c2ccc(Cl)cc2)no1)C(C)C	-27%[46.1 µM]	?	?	-2%	?	-7%
CCn1c(-c2ccccc2F)nc2cc(C(=O)NC(c3ccccn3)C(F)(F)F)cc(NC(C)=O)c21 (configuration not stated)	/	/	11%	-11%	/	-6%
SMILES	MARV entry inh	LASV entry inh	FMDV inh	VACV mCherry inh	HCMV inh	Vaccinia Venus
Cc1ccnc(NC(=O)c2cccc(S(=O)(=O)N3CCN(c4ccccc4)CC3)c2)c1	?	5µM*	?	?	25	-8%
CCOc1ccc(CCNC(=O)Cn2ccc3cc(S(=O)(=O)N4CCCCCC4)ccc32)cc1	/	-15%[46.1 µM]	0%	i	-14	-5%
FC(F)(F)c1nc2ccccc2n2c(-c3ccc(Cl)cc3Cl)nnc12	4%	15%	-8%	/	40	-17%
COc1cccc(NC(=O)/C=C/c2ccco2)c1	?	-19%	38%	i	16	1%
Cc1ccc(O)c(CNc2cnc3ccccc3c2)c1	?	?	2%	13µM*	64	-24%
Cc1nc2cnc(Oc3ccccc3)nc2n(CCC#N)c1=O	/	/	-7%	/	/	/
CNc1snc(C)c1C(=O)OCC(=O)c1ccc(OC)c(F)c1	/	/	?	/	-74*	/
NS(=O)(=O)c1ccccc1	-3%	18%	-2%	i	-17	2%
Nc1[nH]c(C(=O)c2ccccc2)c(-c2ccccc2C(F)(F)F)c1C(=O)NCCc1c[nH]c2ccccc12	/	/	4%	?	-61*	?
COc1ccc(Nc2nc(N)c([N+](=O)[O-])c(N3CCCC3)n2)cc1	/	/	0%	/	-15	/
CCCN(CCC)CC(O)Cn1cc(/C=C/C(=O)c2ccc(C)cc2)c2ccccc21 (configuration not stated)	?	?	0%	?	-107*	?
Oc1ccc2ccccc2c1C=Nc1ccccc1Br	/	/	10%	/	-12	/
CC1Oc2cc3c(-c4c(O)cc(O)c5c(O)c6c(cc45)OC(C)C(C)C6=O)c(O)cc(O)c3c(O)c2C(=O)C1C (configuration not stated)	/	/	?	?	/	4µM*
Cc1sc(C2C(C#N)=C(N)N(c3ccc(Cl)cc3)C3=C2C(=O)CCC3)cc1CN1CCOCC1 (configuration not stated)	/	?	-2%	-12%	-28	-6%
Cc1ccc(-n2nnnc2Sc2nc([N+](=O)[O-])nn2C)c(C)c1	?	-5%	-16%	/	-70*	?
CCOc1ccc(CCNC(=O)c2cc(C)nc3c2c(C)nn3-c2cccc(F)c2)cc1	/	13%[46.1 µM]	-10%	-14%	-8	-21%
O=C(CN1C(=O)COc2ccc(S(=O)(=O)N3CCCCCC3)cc21)Nc1cccc(Cl)c1	/	-18%[46.1 µM]	-1%	-16%	-72*	-14%
CCCn1c(NC(=O)c2ccc(Cl)c(S(=O)(=O)N3CCCC3)c2)nc2ccccc21	?	?	?	11µM*	-63*	25µM*
CN1OC(C)(CC(=O)N2CCc3ccccc3C2)N=C1c1ccco1 (configuration not stated)	/	/	/	/	-11	/
COc1ccc(OC)c2sc(NC(=O)c3ccc(Br)s3)nc12	/	/	-12%	?	-23	11µM*
CCn1c(=O)c2cc(C(=O)NCc3cc(OC)ccc3OC)sc2c2ccccc21	-23%[46.1 µM]	-27%[46.1 µM]	-11%	?	-19	?
CCOc1ccc(C(C)=O)cc1CN1C(=O)C(=O)N(CC)C1=O	?	15%[46.1 µM]	14µM*	i	?	-2%
CC(C)c1ccc(NC(=O)C(c2ccc3c(c2)OCO3)N2CCCCC2)cc1 (configuration not stated)	/	/	-2%	-7%	-5	-13%
COC(=O)C1OC2(OC1C(=O)OC)c1ccccc1-c1ccccc12 (configuration not stated)	7%	2%	-11%	/	-36	20%
